Hits are enriched below; roughly 2.6% of the tested compounds scored in any of these assays.
eIF4H FP inh: inhibitors of RNA binding by human eIF4H | eIF4H fluorescence polarization binding assay | inhibition, % at 35 µM | hit rate 0.94% among 290,000 | AID 2012;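 also: calls also rest on retests at 20 µM and on dose response follow-up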
PHOSPHO1 block: inhibitors of human PHOSPHO1 phosphatase. Q8TCT1. recombinant PHOSPHO1, absorbance phosphatase assay. inhibition, % at 13.3 µM. hit rate 1.1% among 290,000; in the data active = inhibition above about 60%
Target sequence (Q8TCT1 whole entry, looked up): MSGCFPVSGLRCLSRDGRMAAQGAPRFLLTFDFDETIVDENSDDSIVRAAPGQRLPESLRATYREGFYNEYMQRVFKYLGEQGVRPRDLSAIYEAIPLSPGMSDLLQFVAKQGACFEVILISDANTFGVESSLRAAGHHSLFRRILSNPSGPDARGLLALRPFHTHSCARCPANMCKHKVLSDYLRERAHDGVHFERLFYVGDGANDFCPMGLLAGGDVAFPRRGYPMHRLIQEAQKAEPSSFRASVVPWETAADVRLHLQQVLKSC
A3G deaminase: APOBEC3G (human) deaminase inhibition; Q9HC16; recombinant A3G, ssDNA deamination FAM/TAMRA fluorescence; inhibition, % at 20 µM; hit rate 0.28% among 330,000; AID 493012;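 active = inhibition of at least 40% at 20 µM, with no more than 30% in the related APOBEC3A deaminase screen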
MLLE-PAM2 inh: inhibitors of microRNA-mediated deadenylation, human PABP1 MLLE binding | GST-MLLE / FITC-PAM2 fluorescence polarization | inhibition, % at 20 µM | hit rate 0.36% among 360,000; in the data active = inhibition above about 35%, passing the limit was not always enough
PABP FP inh: PABP-poly(A) binding inhibition; P11940; PABP-poly(A) RNA binding, fluorescence polarization; calls only at 35 µM; hit rate 1% among 290,000;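 also: calls also rest on retests at 20 µM and on dose response follow-up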
A3A deaminase: blocks human APOBEC3A ssDNA deamination; P31941; recombinant A3A, FAM/TAMRA ssDNA deamination fluorescence; inhibition, % at 20 µM; hit rate 0.41% among 330,000;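 active = at least 40% inhibition at 20 µM here, with at most 30% in a related deaminase screen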
A number is an active result; n = inactive; u = inconclusive; x = not tested or not shown; + = active, no number. Unless noted, no rule for the calls is given here.

SMILES	eIF4H FP inh	PHOSPHO1 block	A3G deaminase	MLLE-PAM2 inh	PABP FP inh	A3A deaminase
Cc1ccc(N/N=C/c2c(O)cc(C)oc2=O)cc1	n	88	n	n	n	n
O=C(COc1ccc(Cl)cc1Cl)Nn1c(=S)[nH]c2ncccc2c1=O	n	n	n	46.3	n	n
N#CCCN(C(=O)CSc1ccc2c(c1)OCCO2)c1ccccc1	n	n	n	41	n	n
Cc1coc2c1C(=O)C(=O)c1c-2ccc2c1CCCC2(C)C	64	n	n	n	+	n
CC(=O)OC[C@@H]1CN(Cc2ccccc2)C[C@H](n2cnc3c(N4CCN(c5ccccc5)CC4)ncnc32)O1	x	x	x	n	x	x
O=C(NC(=S)NNS(=O)(=O)c1ccccc1)c1cccnc1	n	n	n	48	n	n
COCC(C)n1c(SCC(=O)Nc2nccs2)nc2ccccc2c1=O (stereo unspecified)	x	x	n	44	x	n
Cc1cc2nc(CCN(Cc3cccnc3)C(=S)Nc3ccc(F)cc3)[nH]c2cc1C	n	n	n	n	n	n
COc1ccc(C(=O)Nc2ccc(Cl)c(S(=O)(=O)Nc3ccccc3OC)c2)cc1	n	n	n	n	n	n
CCC(=O)N(c1nnc(SCC(=O)c2ccc[nH]2)s1)C1CC1	x	x	n	n	x	n
COc1ccc(C2SCCN2C(=S)Nc2cccc(C(F)(F)F)c2)cc1 (stereo unspecified)	n	n	n	n	n	n
CC12CCC(C(=O)C1)C1(C)CCCC(=O)C21 (stereo unspecified)	x	x	x	n	x	x
Cc1ccc(S(=O)(=O)n2nnc3ccccc32)c(C)c1C	n	n	n	n	n	n
COC(=O)c1ccc2c(=O)n(CCN3CCOCC3)c(SCC(=O)C(C)(C)C)nc2c1	n	n	n	n	n	n
COc1ccccc1Nc1nc(-c2sc(NC(=O)c3cccc(Cl)c3)nc2C)cs1	n	n	n	x	n	n
CCNS(=O)(=O)c1cccc(C(=O)c2c(C)cc3ccccn23)c1	n	n	n	n	n	n
CSc1nc2nc3c(cn2n1)C(=O)CC(c1ccccc1)C3 (stereo unspecified)	48	n	n	n	+	n
COc1ccccc1Nc1nc(-c2sc(NC(=O)C(C)(C)C)nc2C)cs1	n	67.0	n	n	n	n
CCc1ccc(/C=C2\SC(=S)N(CCCC(=O)Nc3cc(C)on3)C2=O)cc1	x	x	x	n	x	x
O=C(O)c1ccc(-c2nc3ccccc3s2)o1	n	n	n	n	n	n
O=c1nc(Nc2cccc(Cl)c2)oc2cc(Cl)oc(=O)c12	n	n	n	n	+	n
CCOC(=O)CSc1nc2c(sc(=S)n2-c2ccccc2OC)c(=O)n1-c1ccccc1OC	n	n	n	n	n	n
CCOc1ccccc1NC(=O)C1=C(C)NC(=O)NC1c1cccc(OC)c1OC (stereo unspecified)	n	62	n	n	n	n
NC(N)=NC(=S)Nc1ccc(Cl)cc1	n	n	x	45	n	x
Cc1cnc(C(=O)NCCc2ccc(Cl)cc2)cn1	n	n	n	n	n	n
SMILES	eIF4H FP inh	PHOSPHO1 block	A3G deaminase	MLLE-PAM2 inh	PABP FP inh	A3A deaminase
Cc1ccc(C23CC4CC(CC(NC(=O)NCCN(C)C)(C4)C2)C3)cc1	n	n	n	n	n	n
COc1ccc(S(=O)(=O)N(C(=O)C(C)C)c2ccc3oc(=O)sc3c2)cc1	n	97	n	38	n	n
CC1=NN(c2ccc(C)cc2)C(=O)/C1=C/c1ccc(-c2cc([N+](=O)[O-])ccc2O)o1	105	n	n	n	+	n
Fc1ccc(N=c2ssnc2Cl)c(F)c1	n	n	74	n	n	n
CCc1ccc(S(=O)(=O)NC(=S)NC2CCCCC2)cc1	n	n	n	43	n	n
Cc1cc(C(F)(F)F)nc2c(Cl)c(C(C)(C)C)nn12	n	n	n	n	n	n
CCCn1c(C)cc(-c2csc(N)n2)c1C	122	n	n	n	n	n
Cc1cccc2cc3c(nc12)SC(=NCC1CCCO1)N(Cc1ccco1)C3 (stereo unspecified)	n	74	n	n	n	n
O=C1NC(=S)S/C1=C/c1ccc(N2CCOCC2)o1	87	86	n	n	+	n
CCOC(=O)C1(Cc2cccc(F)c2)CCN(C(=O)c2cscn2)CC1	n	n	n	n	n	n
O=C1CCC(C(=O)N2CCN(c3ccccc3)CC2)CN1Cc1ccc(Cl)cc1 (stereo unspecified)	x	x	x	n	x	x
CC1=CC(C)C(=O)N(C)C(C)=C1 (stereo unspecified)	x	x	x	n	x	x
CCc1c(C(C)S(=O)(=O)c2ccc(C)cc2)[nH]c(=O)n1-c1ccc(C)cc1 (stereo unspecified)	n	89.7	n	n	n	n
COc1cccc(NC(=S)N/N=C2/CCCCc3ccccc32)c1	n	n	x	45.4	n	x
COc1cc2sc3cc(NCC[C@@H]4CCCN4C)ccc3c(=O)c2cc1OC	x	x	n	n	x	n
COc1ccc(N2CCN(c3nc(=S)n(-c4ccccc4)c(C)c3C(C)=O)CC2)cc1	68	n	n	n	+	n
COc1ccc(C(=O)NCCN2CCOCC2)cc1S(=O)(=O)Nc1ccc(C)cc1	x	x	n	n	x	n
COc1ccccc1OCCNC(=O)CCC(=O)N1CCOCC1	x	x	n	n	x	n
COc1ccc(S(=O)(=O)N2CCC(C(=O)NC3CC(C)(C)NC(C)(C)C3)CC2)cc1	x	70	n	n	x	n
Cc1ccc2nsnc2c1NC(=O)c1ccc([N+](=O)[O-])o1	n	n	n	n	n	n
O=C(CCCCC(=O)NN=Cc1ccc(Cl)cc1)NN=Cc1ccc(Cl)cc1	x	x	x	n	x	x
COc1cc(CNc2ccccc2SC)ccc1O	n	72	n	n	n	n
Cc1cccc(Oc2ccc(S(=O)(=O)N3CCCCC3)cc2N)c1	n	n	n	n	n	n
Cc1ccc(O)c(C=Nc2cc(C)ccc2O)c1	n	n	n	n	n	n
COc1ccc(CNC(=O)CN(Cc2ccc(C)cc2)C(=O)c2csnn2)cc1	n	n	n	44	n	n
Cc1ccc(-n2c(C)cc3c2CCCC3=O)cc1	n	n	n	42	n	n
Cc1ccc(NC(=O)C2(C)CCN2Cc2cccc3c2OCO3)cc1O (stereo unspecified)	x	x	x	n	x	x
